In ChEMBL document CHEMBL2218924, “A broad activity screen in support of a chemogenomic map for kinase signalling research and drug discovery” (Biochem J, 2013):

Assays:
[1] = biological target: Serine/threonine-protein kinase WNK2 (Homo sapiens) (UniProt Q9Y3S1); conditions: at 10 µM
[2] = biological target: Serine/threonine-protein kinase WNK3 (Homo sapiens) (UniProt Q9BYP7); conditions: at 1 µM
[3] = biological target: Serine/threonine-protein kinase WNK3 (Homo sapiens) (UniProt Q9BYP7); conditions: at 10 µM
[4] = biological target: Tyrosine-protein kinase Yes (Homo sapiens) (UniProt P07947); conditions: at 1 µM
Tyrosine-protein kinase Yes (Homo sapiens), sequence (P07947 2-543 limits assumed): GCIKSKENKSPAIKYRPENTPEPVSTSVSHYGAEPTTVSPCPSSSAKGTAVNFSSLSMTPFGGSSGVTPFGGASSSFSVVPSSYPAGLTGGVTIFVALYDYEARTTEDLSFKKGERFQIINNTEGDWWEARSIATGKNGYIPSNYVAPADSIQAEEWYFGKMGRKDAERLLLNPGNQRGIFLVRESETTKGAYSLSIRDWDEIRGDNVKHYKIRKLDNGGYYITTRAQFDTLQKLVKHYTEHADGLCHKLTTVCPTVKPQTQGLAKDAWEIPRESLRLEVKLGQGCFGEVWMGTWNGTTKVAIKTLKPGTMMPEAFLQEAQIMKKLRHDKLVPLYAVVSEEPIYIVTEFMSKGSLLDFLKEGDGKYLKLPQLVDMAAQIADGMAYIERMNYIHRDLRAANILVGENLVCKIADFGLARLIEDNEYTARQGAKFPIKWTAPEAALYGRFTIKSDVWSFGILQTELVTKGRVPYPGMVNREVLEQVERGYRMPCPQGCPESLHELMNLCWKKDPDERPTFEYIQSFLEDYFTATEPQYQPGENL

[5] = biological target: Tyrosine-protein kinase Yes (Homo sapiens) (UniProt P07947); conditions: at 10 µM
[6] = biological target: T1, Tyrosine-protein kinase ZAP-70 (Homo sapiens) (UniProt P43403); conditions: at 1 µM
T1 sequence (whole entry): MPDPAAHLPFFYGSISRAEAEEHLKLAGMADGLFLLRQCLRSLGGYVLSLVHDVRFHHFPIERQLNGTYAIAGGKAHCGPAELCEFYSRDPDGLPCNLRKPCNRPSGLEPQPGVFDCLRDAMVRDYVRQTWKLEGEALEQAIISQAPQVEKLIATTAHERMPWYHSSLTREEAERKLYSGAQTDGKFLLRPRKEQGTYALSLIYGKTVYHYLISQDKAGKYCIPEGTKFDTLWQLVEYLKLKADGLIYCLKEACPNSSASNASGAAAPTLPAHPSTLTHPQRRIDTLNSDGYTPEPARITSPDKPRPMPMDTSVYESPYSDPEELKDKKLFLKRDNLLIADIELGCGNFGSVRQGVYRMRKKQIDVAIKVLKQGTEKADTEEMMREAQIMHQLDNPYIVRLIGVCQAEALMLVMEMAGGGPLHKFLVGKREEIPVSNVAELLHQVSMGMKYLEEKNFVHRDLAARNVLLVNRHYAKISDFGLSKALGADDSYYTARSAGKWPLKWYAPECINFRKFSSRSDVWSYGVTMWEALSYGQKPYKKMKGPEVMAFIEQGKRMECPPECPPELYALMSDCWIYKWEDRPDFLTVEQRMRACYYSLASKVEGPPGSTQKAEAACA

[7] = biological target: Death-associated protein kinase 3 (Homo sapiens) (UniProt O43293); conditions: at 1 µM
Death-associated protein kinase 3 (Homo sapiens), sequence (O43293 whole entry, looked up): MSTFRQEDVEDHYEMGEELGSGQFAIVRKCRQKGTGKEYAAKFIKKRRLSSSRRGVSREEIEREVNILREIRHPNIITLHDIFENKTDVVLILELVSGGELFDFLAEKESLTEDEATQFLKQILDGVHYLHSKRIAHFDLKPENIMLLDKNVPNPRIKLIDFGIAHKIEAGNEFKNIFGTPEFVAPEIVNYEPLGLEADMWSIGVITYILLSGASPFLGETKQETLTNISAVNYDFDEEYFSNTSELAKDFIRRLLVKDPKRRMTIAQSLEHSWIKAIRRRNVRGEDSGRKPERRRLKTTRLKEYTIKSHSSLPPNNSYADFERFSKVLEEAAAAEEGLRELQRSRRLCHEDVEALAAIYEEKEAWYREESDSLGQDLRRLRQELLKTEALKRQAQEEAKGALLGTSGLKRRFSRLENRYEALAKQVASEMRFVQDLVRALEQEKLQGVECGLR

[8] = biological target: Death-associated protein kinase 3 (Homo sapiens) (UniProt O43293); conditions: at 10 µM
[9] = biological target: RAF proto-oncogene serine/threonine-protein kinase (Homo sapiens) (UniProt P04049); conditions: at 1 µM
RAF proto-oncogene serine/threonine-protein kinase (Homo sapiens), sequence (P04049 whole entry): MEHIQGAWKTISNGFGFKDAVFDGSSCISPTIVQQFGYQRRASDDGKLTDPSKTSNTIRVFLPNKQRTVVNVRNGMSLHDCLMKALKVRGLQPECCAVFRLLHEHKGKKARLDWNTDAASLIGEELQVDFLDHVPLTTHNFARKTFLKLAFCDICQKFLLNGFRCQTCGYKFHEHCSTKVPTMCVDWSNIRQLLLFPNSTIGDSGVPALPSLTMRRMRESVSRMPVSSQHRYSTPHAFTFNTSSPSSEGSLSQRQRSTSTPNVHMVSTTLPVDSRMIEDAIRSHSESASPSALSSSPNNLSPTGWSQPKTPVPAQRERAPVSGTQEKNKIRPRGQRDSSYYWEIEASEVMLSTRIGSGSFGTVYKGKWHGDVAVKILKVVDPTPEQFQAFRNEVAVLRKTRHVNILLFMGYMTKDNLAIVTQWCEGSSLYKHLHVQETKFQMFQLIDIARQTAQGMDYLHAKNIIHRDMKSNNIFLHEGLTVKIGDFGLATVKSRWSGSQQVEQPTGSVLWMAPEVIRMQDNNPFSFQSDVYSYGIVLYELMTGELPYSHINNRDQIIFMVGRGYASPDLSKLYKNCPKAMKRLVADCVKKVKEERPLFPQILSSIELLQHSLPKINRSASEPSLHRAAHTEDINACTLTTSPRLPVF

[10] = biological target: RAF proto-oncogene serine/threonine-protein kinase (Homo sapiens) (UniProt P04049); conditions: at 10 µM
[11] = biological target: Mast/stem cell growth factor receptor Kit (Homo sapiens) (UniProt P10721); conditions: at 1 µM
Mast/stem cell growth factor receptor Kit (Homo sapiens), sequence (P10721 whole entry): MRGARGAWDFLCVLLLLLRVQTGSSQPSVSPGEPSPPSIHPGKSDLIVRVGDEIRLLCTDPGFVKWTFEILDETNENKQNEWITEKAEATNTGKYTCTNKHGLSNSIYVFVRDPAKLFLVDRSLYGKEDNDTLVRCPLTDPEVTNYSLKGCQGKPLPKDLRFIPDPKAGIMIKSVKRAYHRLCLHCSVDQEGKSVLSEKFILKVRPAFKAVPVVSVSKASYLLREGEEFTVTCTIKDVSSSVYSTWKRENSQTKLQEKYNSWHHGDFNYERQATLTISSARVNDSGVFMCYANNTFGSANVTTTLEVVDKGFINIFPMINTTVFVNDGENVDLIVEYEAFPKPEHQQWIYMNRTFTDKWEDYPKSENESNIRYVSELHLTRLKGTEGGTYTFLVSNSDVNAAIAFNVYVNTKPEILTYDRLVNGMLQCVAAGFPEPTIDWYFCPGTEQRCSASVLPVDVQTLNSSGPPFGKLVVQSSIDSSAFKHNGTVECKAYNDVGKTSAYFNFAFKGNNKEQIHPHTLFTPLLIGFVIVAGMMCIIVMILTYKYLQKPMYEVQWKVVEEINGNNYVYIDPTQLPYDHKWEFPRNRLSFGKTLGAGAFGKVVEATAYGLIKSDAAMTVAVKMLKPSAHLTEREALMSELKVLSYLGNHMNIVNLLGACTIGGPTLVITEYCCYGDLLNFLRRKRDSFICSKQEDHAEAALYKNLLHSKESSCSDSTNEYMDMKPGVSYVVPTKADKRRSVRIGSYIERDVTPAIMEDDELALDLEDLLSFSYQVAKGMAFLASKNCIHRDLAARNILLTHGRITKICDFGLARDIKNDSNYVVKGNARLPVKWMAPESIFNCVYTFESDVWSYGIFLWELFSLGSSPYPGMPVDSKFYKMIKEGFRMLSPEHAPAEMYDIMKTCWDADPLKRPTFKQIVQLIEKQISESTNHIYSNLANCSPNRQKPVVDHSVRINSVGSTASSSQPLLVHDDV

[12] = biological target: Mast/stem cell growth factor receptor Kit (Homo sapiens) (UniProt P10721); conditions: at 10 µM
[13] = biological target: Proto-oncogene tyrosine-protein kinase Src (Homo sapiens) (UniProt P12931); conditions: at 1 µM
Proto-oncogene tyrosine-protein kinase Src (Homo sapiens), sequence (P12931 2-536 limits assumed): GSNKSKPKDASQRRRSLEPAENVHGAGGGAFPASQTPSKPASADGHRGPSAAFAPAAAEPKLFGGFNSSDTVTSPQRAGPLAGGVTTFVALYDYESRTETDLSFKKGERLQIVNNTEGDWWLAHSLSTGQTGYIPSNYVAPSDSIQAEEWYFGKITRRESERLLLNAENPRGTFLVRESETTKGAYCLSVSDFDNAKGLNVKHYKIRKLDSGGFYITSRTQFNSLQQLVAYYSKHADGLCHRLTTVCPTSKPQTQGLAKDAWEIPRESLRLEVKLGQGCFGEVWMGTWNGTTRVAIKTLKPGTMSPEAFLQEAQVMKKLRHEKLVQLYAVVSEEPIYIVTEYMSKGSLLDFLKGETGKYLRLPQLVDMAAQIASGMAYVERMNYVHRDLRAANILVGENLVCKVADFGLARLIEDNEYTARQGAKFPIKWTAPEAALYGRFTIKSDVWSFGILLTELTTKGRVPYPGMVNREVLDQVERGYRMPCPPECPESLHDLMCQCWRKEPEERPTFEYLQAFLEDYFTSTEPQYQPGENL

[14] = biological target: Proto-oncogene tyrosine-protein kinase Src (Homo sapiens) (UniProt P12931); conditions: at 10 µM
[15] = biological target: Serine/threonine-protein kinase mTOR (Homo sapiens) (UniProt P42345); conditions: at 1 µM
[16] = biological target: Serine/threonine-protein kinase mTOR (Homo sapiens) (UniProt P42345); conditions: at 10 µM
[17] = biological target: Serine/threonine-protein kinase mTOR (Homo sapiens) (UniProt P42345); conditions: at 1 µM; remark: listed apart in the source
[18] = biological target: Serine/threonine-protein kinase mTOR (Homo sapiens) (UniProt P42345); conditions: at 10 µM; remark: listed apart in the source
[19] = biological target: T2, Eukaryotic elongation factor 2 kinase (Homo sapiens) (UniProt O00418); conditions: at 1 µM
T2 sequence (whole entry): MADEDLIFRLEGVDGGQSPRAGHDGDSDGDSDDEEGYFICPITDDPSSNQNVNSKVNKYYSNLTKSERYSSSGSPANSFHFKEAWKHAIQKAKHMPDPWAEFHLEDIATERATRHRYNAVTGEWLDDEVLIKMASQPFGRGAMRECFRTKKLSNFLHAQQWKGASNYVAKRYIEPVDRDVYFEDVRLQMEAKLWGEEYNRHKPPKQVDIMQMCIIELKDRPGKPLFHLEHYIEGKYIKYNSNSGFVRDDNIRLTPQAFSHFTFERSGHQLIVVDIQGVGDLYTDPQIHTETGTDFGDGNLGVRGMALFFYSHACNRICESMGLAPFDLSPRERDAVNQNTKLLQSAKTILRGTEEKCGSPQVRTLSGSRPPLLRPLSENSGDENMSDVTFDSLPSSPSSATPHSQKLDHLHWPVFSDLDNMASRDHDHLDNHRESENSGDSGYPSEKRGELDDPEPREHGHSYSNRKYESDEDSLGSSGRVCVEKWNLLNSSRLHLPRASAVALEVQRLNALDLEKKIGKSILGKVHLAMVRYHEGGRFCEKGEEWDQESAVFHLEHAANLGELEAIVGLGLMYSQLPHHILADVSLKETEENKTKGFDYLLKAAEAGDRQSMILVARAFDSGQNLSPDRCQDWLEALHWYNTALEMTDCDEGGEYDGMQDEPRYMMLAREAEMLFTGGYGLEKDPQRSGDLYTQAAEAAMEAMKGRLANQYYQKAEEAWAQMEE

[20] = biological target: T2, Eukaryotic elongation factor 2 kinase (Homo sapiens); conditions: at 10 µM

Serine/threonine-protein kinase WNK3 (Homo sapiens), sequence (Q9BYP7 whole entry): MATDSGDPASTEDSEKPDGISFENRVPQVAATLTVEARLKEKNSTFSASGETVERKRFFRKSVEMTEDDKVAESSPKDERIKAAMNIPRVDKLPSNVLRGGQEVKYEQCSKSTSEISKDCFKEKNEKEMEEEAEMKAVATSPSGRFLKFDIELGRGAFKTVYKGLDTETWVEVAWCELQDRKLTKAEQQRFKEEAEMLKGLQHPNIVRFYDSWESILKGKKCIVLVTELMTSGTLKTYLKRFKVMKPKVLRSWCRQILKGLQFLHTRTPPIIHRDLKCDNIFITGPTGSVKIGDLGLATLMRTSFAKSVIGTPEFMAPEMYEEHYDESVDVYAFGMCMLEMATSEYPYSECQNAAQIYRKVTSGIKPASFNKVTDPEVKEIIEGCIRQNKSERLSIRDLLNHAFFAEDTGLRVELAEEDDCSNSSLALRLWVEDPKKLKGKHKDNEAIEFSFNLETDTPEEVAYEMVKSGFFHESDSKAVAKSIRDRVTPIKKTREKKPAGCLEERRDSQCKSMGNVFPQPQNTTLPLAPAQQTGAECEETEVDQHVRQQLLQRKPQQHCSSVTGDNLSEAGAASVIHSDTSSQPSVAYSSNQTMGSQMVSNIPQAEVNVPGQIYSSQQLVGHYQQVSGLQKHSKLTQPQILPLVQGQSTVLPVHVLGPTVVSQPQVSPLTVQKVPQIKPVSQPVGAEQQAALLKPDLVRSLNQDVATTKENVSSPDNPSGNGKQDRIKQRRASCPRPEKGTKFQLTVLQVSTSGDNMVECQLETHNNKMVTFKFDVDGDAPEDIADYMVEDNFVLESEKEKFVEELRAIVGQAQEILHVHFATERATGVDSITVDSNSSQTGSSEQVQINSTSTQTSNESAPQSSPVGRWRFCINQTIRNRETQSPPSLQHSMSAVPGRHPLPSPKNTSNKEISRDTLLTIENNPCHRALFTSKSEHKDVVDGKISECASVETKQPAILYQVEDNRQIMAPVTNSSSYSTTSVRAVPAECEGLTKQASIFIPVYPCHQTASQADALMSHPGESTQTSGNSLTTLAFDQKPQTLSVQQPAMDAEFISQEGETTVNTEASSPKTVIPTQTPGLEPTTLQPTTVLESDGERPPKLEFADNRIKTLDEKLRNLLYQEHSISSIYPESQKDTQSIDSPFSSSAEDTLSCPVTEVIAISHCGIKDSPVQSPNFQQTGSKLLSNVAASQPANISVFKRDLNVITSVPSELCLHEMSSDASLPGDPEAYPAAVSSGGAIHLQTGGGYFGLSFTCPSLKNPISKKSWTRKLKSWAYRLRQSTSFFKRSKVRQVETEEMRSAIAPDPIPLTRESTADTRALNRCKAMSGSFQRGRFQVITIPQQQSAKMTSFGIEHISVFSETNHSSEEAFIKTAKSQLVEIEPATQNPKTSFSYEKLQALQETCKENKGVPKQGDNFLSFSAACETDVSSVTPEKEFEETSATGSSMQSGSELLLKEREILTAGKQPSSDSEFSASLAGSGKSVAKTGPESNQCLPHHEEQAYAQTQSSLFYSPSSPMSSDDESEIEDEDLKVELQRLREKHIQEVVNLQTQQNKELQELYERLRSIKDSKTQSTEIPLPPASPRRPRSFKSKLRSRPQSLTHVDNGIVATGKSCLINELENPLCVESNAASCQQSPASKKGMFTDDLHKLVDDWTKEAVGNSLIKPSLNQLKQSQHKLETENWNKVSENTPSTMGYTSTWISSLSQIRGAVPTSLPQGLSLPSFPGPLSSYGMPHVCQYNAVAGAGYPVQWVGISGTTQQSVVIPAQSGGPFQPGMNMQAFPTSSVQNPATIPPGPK

| SMILES | residual activity [1] [%] | residual activity [2] | residual activity [3] [%] | residual activity [4] [%] | residual activity [5] [%] | residual activity [6] [%] | residual activity [7] [%] | residual activity [8] [%] | residual activity [9] [%] | residual activity [10] [%] | residual activity [11] [%] | residual activity [12] [%] | residual activity [13] [%] | residual activity [14] [%] | residual activity [15] [%] | residual activity [16] [%] | residual activity [17] [%] | residual activity [18] [%] | residual activity [19] | residual activity [20] [%] |
| --- | --- | --- | --- | --- | --- | --- | --- | --- | --- | --- | --- | --- | --- | --- | --- | --- | --- | --- | --- | --- |
| CNc1cc2c(Nc3cccc(Br)c3)ncnc2cn1 | 89 | 101% (inactive) | 91 | 67 | 45 | 99 | 84 | 88 | 80 | 91 | 110 | 106 | 86 | 78 | 105 | 104 | 100 | 107 | – | – |
| COc1ccc(CNc2nc(N(CCO)CCO)nc3c2ncn3C(C)C)cc1 | 86 | 97% (inactive) | 93 | 100 | 89 | 102 | 99 | 92 | 85 | 69 | 91 | 66 | 104 | 82 | 106 | 97 | 128 | 99 | 106% (inactive) | 101 |
| CC#CC(=O)Nc1cc2c(Nc3ccc(F)c(Cl)c3)ncnc2cn1 | 84 | 102% (inactive) | 79 | 101 | 90 | 103 | 90 | 100 | 82 | 92 | 111 | 100 | 89 | 92 | 108 | 100 | 113 | 92 | – | – |
| O=C1c2ccccc2-[n+]2ccc3c([nH]c4ccccc43)c21 | 92 | 91% (inactive) | 93 | 113 | 86 | 128 | 73 | 78 | 71 | 73 | 106 | 97 | 111 | 91 | 103 | 103 | 116 | 101 | – | – |
| O=C1Nc2ccccc2/C1=C1/Nc2ccccc2/C1=N\OCCC(O)CO (stereo unspecified) | 40 | 76% (inactive) | 50 | 8 | 2 | 97 | 63 | 54 | 54 | 60 | 10 | 1 | 20 | -2 | 113 | 96 | 112 | 110 | – | – |
| Cn1cc(/C=C2\C(=O)Nc3ccc(S(N)(=O)=O)cc32)c2ccccc21 | 85 | 97% (inactive) | 75 | 8 | 2 | 107 | 106 | 90 | 91 | 100 | 69 | 17 | 49 | 25 | 106 | 99 | 104 | 102 | – | – |
| Cc1nc2cc3nc(-c4cccs4)cnc3cc2n1C | 94 | 124% (inactive) | 71 | 106 | 59 | 135 | 97 | 102 | 97 | 95 | 80 | 13 | 78 | 86 | 105 | 107 | 80 | 84 | – | – |
| CC(=O)O/N=C1\C(=C2\C(=O)Nc3cc(Br)ccc32)Nc2ccccc21 | 92 | 101% (inactive) | 94 | 42 | 4 | 106 | 99 | 71 | 80 | 75 | 97 | 32 | 22 | 8 | 96 | 94 | 105 | 84 | – | – |
| O=Nc1c(-c2c(O)[nH]c3ccccc23)[nH]c2ccccc12 | 55 | 89% (inactive) | 60 | 17 | 0 | 79 | 81 | 37 | 89 | 66 | 20 | 2 | 35 | 5 | 100 | 98 | 117 | 89 | 109% (inactive) | 93 |
| O=c1c2ccccc2[nH]c(=S)n1CCN1CCC(=C(c2ccc(F)cc2)c2ccc(F)cc2)CC1 | 94 | 116% (inactive) | 102 | 105 | 96 | 101 | 75 | 74 | 83 | 94 | 106 | 89 | 85 | 97 | 78 | 85 | 107 | 69 | – | – |
| Nc1cccc(-c2cc3c(Oc4cccc(O)c4)ncnc3[nH]2)c1 | 40 | 93% (inactive) | 49 | 1 | -1 | – | 92 | – | 36 | 10 | 20 | 2 | 6 | -3 | – | 83 | 122 | 94 | – | – |
| c1ccc(-c2n[nH]c3c2oc2ccccc23)cc1 | 74 | – | – | 99 | 67 | – | 94 | 100 | 74 | 85 | 16 | 1 | 86 | 90 | 88 | 85 | – | 72 | – | – |
| N#CC(C#N)=C(N)/C(C#N)=C/c1ccc(O)cc1 | 83 | 96% (inactive) | 75 | – | 93 | 128 | – | – | 92 | 88 | – | – | 83 | – | – | – | – | 61 | – | – |
| Oc1ccc(-c2nc(-c3ccc(F)cc3)c(-c3ccncc3)[nH]2)cc1 | 84 | 109% (inactive) | 75 | 105 | 34 | 117 | 121 | 101 | 14 | – | 122 | 107 | 108 | 45 | 98 | 90 | 123 | 90 | – | – |
| Nc1nc(Nc2ccc(S(N)(=O)=O)cc2)nn1C(=S)Nc1c(F)cccc1F | – | 77% (inactive) | 64 | 3 | 2 | 124 | 90 | 78 | 82 | 26 | 100 | 66 | 23 | 1 | 108 | 89 | 128 | 94 | – | – |
